High-throughput results (PubChem)
Only some compounds are listed: those with a hit (about 1.2% of all), similar ones and a draw of the others.
GSH bead fluor – GSH bead compound fluorescence profile; GSH beads flow cytometry, compound fluorescence 488/530 nm; hits give high values; fluorescence (KMESF) at 10 µM; actives 0.25% (n = 190,000); AID 1776; in the data active means fluorescence above about 89;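 further: glutathione beads carrying GST-tagged Bcl family fusion proteins plus one bare bead set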
RGS16-Gao HTS – RGS16-Galphao interaction regulator (human); O15492+P09471; bead-based flow cytometry RGS16-Galphao binding, fluorescence; actives lie on both sides; binding response (% of control), % at 10 µM; actives 0.38% (n = 220,000);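 further: Galphao activated by GDP with aluminum fluoride before binding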
Target sequence (O15492 whole entry, looked up): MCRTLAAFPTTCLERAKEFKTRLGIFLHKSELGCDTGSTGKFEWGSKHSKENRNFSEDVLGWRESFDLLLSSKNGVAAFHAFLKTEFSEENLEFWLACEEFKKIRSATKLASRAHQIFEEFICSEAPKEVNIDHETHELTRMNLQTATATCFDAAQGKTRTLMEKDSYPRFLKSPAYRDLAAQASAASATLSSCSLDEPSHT
Target sequence (P09471 whole entry, looked up): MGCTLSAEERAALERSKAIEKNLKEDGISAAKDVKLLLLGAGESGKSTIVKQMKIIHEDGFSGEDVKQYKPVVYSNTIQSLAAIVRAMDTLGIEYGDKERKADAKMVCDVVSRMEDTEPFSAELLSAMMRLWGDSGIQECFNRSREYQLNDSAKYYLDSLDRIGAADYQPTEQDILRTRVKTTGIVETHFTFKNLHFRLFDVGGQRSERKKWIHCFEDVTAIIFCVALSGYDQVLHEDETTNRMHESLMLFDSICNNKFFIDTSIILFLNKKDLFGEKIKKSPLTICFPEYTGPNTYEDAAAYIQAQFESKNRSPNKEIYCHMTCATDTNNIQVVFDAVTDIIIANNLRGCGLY
RGS7-Gao – human RGS7-Galphao interaction regulation; Multiplexed bead flow cytometry, RGS7-Galphao binding; actives lie on both sides; binding response (% of control), % at 10 µM; actives 0.35% (n = 220,000); in the data active means binding response below about 49% or above about 150%; inconclusive means no clear call, values can overlap the other calls; inactive means in between;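 further: fluorescent Galphao held in activated GDP-AlF4 state binding bead-coupled RGS7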
Target sequence (P09471 whole entry, looked up): as above
RGS4-Gao reg – modulates binding of RGS4 to human Galphao; P09471; Multiplexed bead flow cytometry; actives lie on both sides; binding response (% of control), % at 10 µM; actives 0.33% (n = 220,000); AID 1415; in the data active means binding response below about 49% or above about 150%; inactive means in between;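 further: fluorescent Galphao activated with aluminum fluoride binding bead-coupled RGS4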
RGS8-Gao reg – modulates binding of RGS8 to human Galphao; multiplexed bead flow cytometry; actives lie on both sides; response (percent of control binding), % at 10 µM; actives 0.34% (n = 220,000); AID 1423; in the data active means response below about 60% or above about 140%; inactive means in between;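 further: Galphao activated as the GDP aluminium fluoride complex binding bead-coupled RGS8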
Avidin fluor – avidin bead compound fluorescence profile | Avidin beads, compound fluorescence 488/530 nm, flow cytometry; hits give high values | fluorescence (KMESF) at 10 µM | actives 0.38% (n = 220,000); in the data active means fluorescence above about 47
RGS4-Gao HTS – RGS4-Galphao interaction regulator (human); shares compounds with RGS16-Gao HTS; multiplexed bead flow cytometry, RGS–Galpha-o binding; RGS4–Galpha-o binding response, % at 10 µM; actives 99% (n = 1,600); AID 1504;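 further: fluorescently labeled Galpha-o bound to GDP with aluminium fluoride binding biotinylated RGS beads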
Biotin-avidin – counter-screen: compounds disrupting biotin binding to avidin beads. AID 1783. shares compounds with RGS16-Gao HTS. 1,700 tested, under 10 active. streptavidin beads, fluorescein-biotin binding, flow cytometry. inhibition, % at 10 µM;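 active means inhibition above 50%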;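 further: median green fluorescence of gated singlet beads compared with DMSO control wells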
RGS8-Gao single – RGS8-Galphao interaction regulation, single point confirmation; shares compounds with RGS16-Gao HTS; bead-based flow cytometry RGS8-Galphao binding, fluorescence; actives lie on both sides; binding response (% of control), % at 10 µM; actives 3% (n = 1,700); in the data active means binding response below about 72% or above about 130%; inactive means in between;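 further: Galphao activated as GDP AlF4 complex before binding bead RGS8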
RGS7-Gao confirm – RGS7-Galphao interaction regulation, single point confirmation | shares compounds with RGS16-Gao HTS | bead-based flow cytometry RGS7-Galphao binding; actives lie on both sides | response (percent of control binding), % at 10 µM | actives 7.8% (n = 1,700); in the data active means response below about 75% or above about 130%; inactive means in between;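 further: fluorescent Galphao activated with GDP and aluminum fluoride binding bead-coupled RGS7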
RGS16-Gao conf – RGS16-Galphao interaction regulation, single point confirmation; response (% of control binding), % at 10 µM; bead-based flow cytometry, RGS16-Galphao binding; actives lie on both sides; shares compounds with RGS16-Gao HTS; actives 4% (n = 1,700); in the data active means response below about 74% or above about 130%; inactive means in between;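 further: Galphao activated as the GDP aluminium fluoride complex binding bead-coupled RGS16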
RGS4-Gao confirm – confirmation of regulators of human RGS4-Galphao interaction. RGS4-Galphao binding, multiplexed bead flow cytometry; actives lie on both sides. actives 4% (n = 1,700). shares compounds with RGS16-Gao HTS. binding response (% of control), % at 10 µM; in the data active means binding response below about 74% or above about 130%; inactive means in between
RGS19-Gao single – confirmation of regulators of human RGS19-Galphao interaction; shares compounds with RGS16-Gao HTS; bead-based flow cytometry RGS19-Galphao binding; actives lie on both sides; response (percent of control binding), % at 10 µM; actives 5% (n = 1,700); in the data active means response below about 50% or above about 160%; inactive means in between
Large screens that a line does not name were inactive (follow-up assays come after a bar, where shown); [ ] = dose if it differs, or a comment. Unless noted, how the calls were made is not given here.

CC1S/C(=N/N=C/c2ccco2)N(Cc2ccc(F)cc2)C1=O (stereo unspecified)	RGS7-Gao inconclusive (no result: GSH bead fluor)
Cc1cc(C)n(-c2nc3ccccc3c(=O)n2OCC(=O)Nc2c(C)cccc2C)n1	RGS8-Gao reg 173.7[activator] | RGS4-Gao HTS 148.8 | Biotin-avidin inactive | RGS8-Gao single 126.6[activator] | RGS7-Gao confirm 276.1[activator] | RGS16-Gao conf 209.8[activator] | RGS4-Gao confirm 210.2[activator] | RGS19-Gao single 246.5[activator]
COC(=O)CC1C(=O)NCCN1C(=O)Nc1ccc(Cl)c(Cl)c1 (stereo unspecified)	none (no result: RGS16-Gao HTS, RGS7-Gao, RGS8-Gao reg) | Biotin-avidin inactive | RGS8-Gao single inactive | RGS7-Gao confirm inactive | RGS16-Gao conf inactive | RGS4-Gao confirm inactive | RGS19-Gao single inactive
O=C(Nc1ccc(Cl)c(-c2nc3ccccc3[nH]2)c1)c1ccc2c(c1)OCO2	RGS16-Gao HTS 215[activator] | RGS4-Gao HTS 107 | Biotin-avidin inactive | RGS8-Gao single inactive | RGS7-Gao confirm inactive | RGS16-Gao conf inactive | RGS4-Gao confirm inactive | RGS19-Gao single inactive
NC(=O)c1ccc(NC(=O)c2ccc(CN3CCOCC3)cc2)cc1	none (no result: RGS16-Gao HTS, RGS7-Gao, RGS4-Gao reg, RGS8-Gao reg, Avidin fluor) | Biotin-avidin inactive | RGS8-Gao single inactive | RGS7-Gao confirm inactive | RGS16-Gao conf inactive | RGS4-Gao confirm inactive | RGS19-Gao single inactive
CCOc1ccc(-n2c(C)nc3cc(C(=O)NCCN4CCOCC4)ccc32)cc1	GSH bead fluor 104
Cc1nc2ccccc2c(=O)n1/N=C/c1ccncc1	none (no result: RGS16-Gao HTS, RGS8-Gao reg, Avidin fluor) | Biotin-avidin inactive | RGS8-Gao single inactive | RGS7-Gao confirm inactive | RGS16-Gao conf inactive | RGS4-Gao confirm inactive | RGS19-Gao single inactive
CCc1ccc(CCC(=O)Nc2nnc(C)s2)o1	none
O=C1c2ccc(Br)cc2C(=O)N1c1ccc(Cc2ccncc2)cc1	none
Cc1c(C(=O)OCC(=O)NCC2CCCO2)cccc1[N+](=O)[O-] (stereo unspecified)	RGS7-Gao inconclusive
CCN(CC)c1ccc(NC(=O)Cn2c(C(C)NC(=O)c3ccc(C)cc3)nc3ccccc32)cc1 (stereo unspecified)	RGS16-Gao HTS 191.7[activator], RGS7-Gao 152.7[activator], RGS4-Gao reg 212.0[activator] | Biotin-avidin inactive | RGS8-Gao single inactive | RGS7-Gao confirm inactive | RGS16-Gao conf 127.7[activator] | RGS4-Gao confirm inactive | RGS19-Gao single 259.0[activator]
CC(C)c1onc(C(=O)NCCc2ccccc2)c1[N+](=O)[O-]	none
CC1CCN(S(=O)(=O)c2cccc(C(=O)NCc3cccs3)c2)CC1	none
CCC1(CC)Cc2ccccc2C(N)=C1C#N	Avidin fluor 63
CC1=NN(C(=O)CSCc2ccccc2)C(O)(c2ccc(Cl)cc2)C1 (stereo unspecified)	RGS7-Gao 49, RGS8-Gao reg 59 | RGS4-Gao HTS 57 | Biotin-avidin inactive | RGS8-Gao single inactive | RGS7-Gao confirm inactive | RGS16-Gao conf inactive | RGS4-Gao confirm inactive | RGS19-Gao single inactive
Clc1c(-c2ccccc2)nnn1-c1ccccc1	none
O=C(CC1SC(=NCC2CCCO2)NC1=O)Nc1cccc2ccccc12 (stereo unspecified)	RGS16-Gao HTS -12.1, RGS7-Gao -5.8, RGS4-Gao reg 10.8, RGS8-Gao reg 6.6 | Biotin-avidin inactive | RGS8-Gao single inactive | RGS7-Gao confirm inactive | RGS16-Gao conf inactive | RGS4-Gao confirm inactive | RGS19-Gao single inactive
COC(=O)C1=C(N)Oc2cc(C)[nH]c(=O)c2C1c1cccnc1 (stereo unspecified)	none
Cc1cn2c(N)c(C=C3C=C(Cl)C(=O)C(Cl)=C3)c(=O)nc2s1	RGS16-Gao HTS 443.8[activator], RGS7-Gao 473.5[activator], RGS4-Gao reg 548.7[activator], Avidin fluor 179 | Biotin-avidin inactive | RGS8-Gao single 140.8[activator] | RGS7-Gao confirm active[activator] | RGS16-Gao conf 449.0[activator] | RGS4-Gao confirm 658.7[activator] | RGS19-Gao single active[activator]
Oc1ccccc1-c1nc(/C=C/c2ccccc2)nn1-c1ccccc1	RGS16-Gao HTS 197.5[activator] | RGS4-Gao HTS 106.9 | Biotin-avidin inactive | RGS8-Gao single inactive | RGS7-Gao confirm inactive | RGS16-Gao conf inactive | RGS4-Gao confirm inactive | RGS19-Gao single inactive
COc1ccc(CN(C)C2c3ccccc3-c3ccccc32)cc1	RGS16-Gao HTS 186[activator] | RGS4-Gao HTS 114 | Biotin-avidin inactive | RGS8-Gao single inactive | RGS7-Gao confirm inactive | RGS16-Gao conf inactive | RGS4-Gao confirm inactive | RGS19-Gao single inactive
COCCNC(=O)CN(C(=O)Cn1nnc2ccccc21)c1cc(C)cc(C)c1	RGS7-Gao 167[activator], Avidin fluor 60 | RGS4-Gao HTS 110 | Biotin-avidin inactive | RGS8-Gao single inactive | RGS7-Gao confirm inactive | RGS16-Gao conf inactive | RGS4-Gao confirm inactive | RGS19-Gao single inactive
Nc1nc(SCC(=O)Nc2ccccc2)[nH]c(=O)c1-c1ccccc1	none (no result: RGS16-Gao HTS, RGS7-Gao, RGS4-Gao reg, RGS8-Gao reg, Avidin fluor) | Biotin-avidin inactive | RGS8-Gao single inactive | RGS7-Gao confirm inactive | RGS16-Gao conf inactive | RGS4-Gao confirm inactive | RGS19-Gao single inactive
COc1cc(C(=O)N/N=C/c2ccccn2)cc(OC)c1OC	RGS16-Gao HTS 12, RGS7-Gao inconclusive, RGS4-Gao reg 20, RGS8-Gao reg 13 | Biotin-avidin inactive | RGS8-Gao single inactive | RGS7-Gao confirm inactive | RGS16-Gao conf inactive | RGS4-Gao confirm inactive | RGS19-Gao single inactive
CCc1cc(C(=O)c2ccc(OC)cc2)c(NC(=O)CC(C)(C)CC(=O)O)s1	RGS7-Gao inconclusive (no result: GSH bead fluor)
CCOc1ccc(Cc2n[nH]c(=S)n2Cc2ccccc2)cc1	none
Cc1ccc(S(=O)(=O)N2CCC(C(=O)N[C@H](C(=O)NC3CCS(=O)(=O)C3)C(C)C)CC2)cc1 (stereo partly specified)	none
O=C(CSc1nnc(SCc2ccccc2)s1)N/N=C/c1c(Cl)cccc1Cl	none
C=CCn1c(CCC(O)CCCCC)n[nH]c1=S (stereo unspecified)	none
